In PubChem BioAssay (Tox21):
“And” between values parts separate entries of the source, which are not always exact repeats. Identical values can stand only once. Results filed as inconclusive are left out. The source made the active and inactive calls. Calls follow the shape of the dose curve; as a rule, active = well fitted curve in the direction sought with a large enough effect in the repeat runs; inconclusive = weak or mixed curves; inactive = no such curve, though single readings can be large; an effect the other way counts as inactive or inconclusive.

Key:
[1] = A CellTox Green Cytotoxicity Assay to monitor cytotoxicity in HEK293 cells - 40 hour (AID 1224871); also: nearly all actives have a fitted effect of over 45% in size
Method in brief: (§1)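 Dead-cell fluorescence measured kinetically: asymmetric cyanine dye, HEK293, 600 cells/well, 5 h settle, 23 nL cpd/DMSO, 37 C, reads 0–40 h every 8 h.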

[2] = qHTS RealTime-Glo MT Cell Viability Assay in HEK293 cells - 16 hour (AID 1224872); also: top concentration of the series differs between compounds; nearly all actives have a fitted effect of over 50% in size
Method in brief: (§2)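 HEK293 cells seeded with NanoLuc/prosubstrate reagent, rested 5 h at 37 C, then dosed and kept at 37 C up to 40 h. Nonlytic real-time luminescence from viable cells read at 0, 8, 16, 24, 32 and 40 h.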

[3] = qHTS RealTime-Glo MT Cell Viability Assay in HepG2 cells - 8 hour (AID 1224873); also: nearly all actives have a fitted effect of over 55% in size
Method in brief: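 Real-time viability: cells seeded at 600 per well together with NanoLuc and cell-permeant prosubstrate, compounds added after 5 h incubation. Luminescence tracked at 0, 8, 16, 24, 32 and 40 h of exposure.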

[4] = qHTS RealTime-Glo MT Cell Viability Assay in HEK293 cells - 40 hour (AID 1224874); conditions: RealTime-Glo luminescence; max response: active compounds read low; also: nearly all actives have a fitted effect of over 50% in size
Method in brief: (§3)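 600 HEK293 cells per well, dispensed already mixed with RealTime-Glo MT reagents. Compound dosing came 5 h later. The same wells were read for luminescence at 0, 8, 16, 24, 32 and 40 h of exposure at 37 C.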

[5] = A CellTox Green Cytotoxicity Assay to monitor cytotoxicity in HepG2 cells - 16 hour (AID 1224876); also: nearly all actives have a fitted effect of over 45% in size
Method in brief: (§4)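 First, HepG2 cells (600/well) mixed with reagent were plated; second, after 5 h at 37 C they received compounds via pintool; third, fluorescence was measured at 0 h through 40 h at 8 h intervals.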

[6] = qHTS RealTime-Glo MT Cell Viability Assay in HepG2 cells - 32 hour (AID 1224877); also: nearly all actives have a fitted effect of over 55% in size
Method in brief: (§5)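 HepG2 cells (600/well) were dispensed with RealTime-Glo reagents, incubated 5 h at 37 °C, then treated with compounds in DMSO for up to 40 h. Nonlytic NanoLuc luminescence reflecting viable cells was read at each stated time point.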

[7] = A CellTox Green Cytotoxicity Assay to monitor cytotoxicity in HepG2 cells - 24 hour (AID 1224878); also: nearly all actives have a fitted effect of over 45% in size
Method in brief: as §4

[8] = A CellTox Green Cytotoxicity Assay to monitor cytotoxicity in HepG2 cells - 40 hour (AID 1224879); also: nearly all actives have a fitted effect of over 40% in size
Method in brief: as §4

[9] = qHTS RealTime-Glo MT Cell Viability Assay in HEK293 cells - 0 hour (AID 1224880); also: top concentration of the series differs between compounds; nearly all actives have a fitted effect of over 45% in size
Method in brief: as §3

[10] = A CellTox Green Cytotoxicity Assay to monitor cytotoxicity in HEK293 cells - 32 hour (AID 1224881); also: nearly all actives have a fitted effect of over 40% in size
Method in brief: as §1

[11] = A CellTox Green Cytotoxicity Assay to monitor cytotoxicity in HepG2 cells - 0 hour (AID 1224882); also: nearly all actives have a fitted effect of over 35% in size
Method in brief: as §4

[12] = A CellTox Green Cytotoxicity Assay to monitor cytotoxicity in HepG2 cells - 32 hour (AID 1224883); also: nearly all actives have a fitted effect of over 50% in size
Method in brief: as §4

[13] = A CellTox Green Cytotoxicity Assay to monitor cytotoxicity in HEK293 cells - 8 hour (AID 1224884); also: nearly all actives have a fitted effect of over 35% in size
Method in brief: as §1

[14] = qHTS RealTime-Glo MT Cell Viability Assay in HepG2 cells - 16 hour (AID 1224885); also: nearly all actives have a fitted effect of over 50% in size
Method in brief: as §5

[15] = qHTS RealTime-Glo MT Cell Viability Assay in HEK293 cells - 24 hour (AID 1224886)
Method in brief: as §2

[16] = qHTS RealTime-Glo MT Cell Viability Assay in HEK293 cells - 8 hour (AID 1224887)
Method in brief: as §3

[17] = A CellTox Green Cytotoxicity Assay to monitor cytotoxicity in HEK293 cells - 16 hour (AID 1224888); also: nearly all actives have a fitted effect of over 35% in size
Method in brief: as §1

[18] = qHTS RealTime-Glo MT Cell Viability Assay in HepG2 cells - 0 hour (AID 1224889); also: nearly all actives have a fitted effect of over 50% in size
Method in brief: as §5

[19] = A CellTox Green Cytotoxicity Assay to monitor cytotoxicity in HepG2 cells - 8 hour (AID 1224890); also: nearly all actives have a fitted effect of over 45% in size
Method in brief: as §4
% is scaled to controls: 0 for no effect and ±100 for the full control effect.

CN1CCOCC1
inactive: Potency [1] | Potency [2] | Potency [3] | max response [4] 8.86% and 4.46% | Potency [5] | Potency [6] | Potency [7] | Potency [8] | Potency [9] | Potency [10] | Potency [11] | Potency [12] | Potency [13] | Potency [14] | Potency [15] | Potency [16] | Potency [17] | Potency [18] | Potency [19]

CCCN1C=CN(C)C1
inactive: Potency [1] | Potency [2] | Potency [3] | max response [4] -1.14% and -1.07% | Potency [5] | Potency [6] | Potency [7] | Potency [8] | Potency [9] | Potency [10] | Potency [11] | Potency [12] | Potency [13] | Potency [14] | Potency [15] | Potency [16] | Potency [17] | Potency [18] | Potency [19]

ClC/C=C/CCl
inactive: Potency [1] | Potency [2] | Potency [3] | max response [4] 18.6% and 9.13% | Potency [5] | Potency [6] | Potency [7] | Potency [8] | Potency [9] | Potency [11] | Potency [12] | Potency [13] | Potency [14] | Potency [15] | Potency [16] | Potency [17] | Potency [18] | Potency [19]
